Calls of active or inactive are those of the source. Unless noted, the rule behind the calls is not given here.

For assay [1], the system named is XIP peptide (Xip251-270) binding. Briefly: small-molecule binders of XIP peptide, primary screen, biochemical, small-molecule microarray, fluorescence 635/667 nm, 0.1 µg/mL protein (AID 1182). Conditions: fluorescent protein binding, 635 nm, higher = more signal, called active from +8 up or from −8 down.
The subject of a further assay is XIP peptide (Xip251-270). Kind of assay: small-molecule binders of XIP peptide, primary screen, biochemical, small-molecule microarray, fluorescence 635/667 nm, 0.5 µg/mL protein (AID 1183). The settings on record: small-molecule microarray binding, fluorescence 635 nm; higher = more signal.
The nature of assay [2]: Plasmodium falciparum growth inhibition, primary screen, strain 3D7, DAPI fluorescence, 100 nL (AID 1184).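 Note: parasites grown inside human red blood cells in medium with human serum.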 The settings on record: P. falciparum 3D7 growth, 3 d, higher = more signal.
Assay [3] concerns the target Homeobox protein Hox-A13 (Mus musculus) (UniProt Q62424). Briefly: inhibitors of HoxA13-DNA binding, primary screen, biochemical, fluorescence polarization, labeled oligonucleotide (AID 1185). The settings on record: 15 min, higher = more signal, called active from +8 up or from −8 down. (In general: Polarisation of emitted light reports the rotation of a fluorescent probe.)

Assay [4] is described as follows: inhibitors of hydroxyurea-induced Chk1 phosphorylation, primary screen, imaging, HeLa, phospho-Chk1 antibody, percent positive cells (AID 1186). The settings on record: hydroxyurea-induced phospho-Chk1 immunofluorescence imaging, higher = more signal.
The nature of assay [5]: inhibitors of hydroxyurea-induced Chk1 phosphorylation, primary screen, imaging, HeLa, phospho-Chk1 nuclear intensity (AID 1187). The settings on record: hydroxyurea-induced phospho-Chk1 immunofluorescence imaging, higher = more signal.

Homeobox protein Hox-A13 (Mus musculus), sequence (Q62424 whole entry, looked up): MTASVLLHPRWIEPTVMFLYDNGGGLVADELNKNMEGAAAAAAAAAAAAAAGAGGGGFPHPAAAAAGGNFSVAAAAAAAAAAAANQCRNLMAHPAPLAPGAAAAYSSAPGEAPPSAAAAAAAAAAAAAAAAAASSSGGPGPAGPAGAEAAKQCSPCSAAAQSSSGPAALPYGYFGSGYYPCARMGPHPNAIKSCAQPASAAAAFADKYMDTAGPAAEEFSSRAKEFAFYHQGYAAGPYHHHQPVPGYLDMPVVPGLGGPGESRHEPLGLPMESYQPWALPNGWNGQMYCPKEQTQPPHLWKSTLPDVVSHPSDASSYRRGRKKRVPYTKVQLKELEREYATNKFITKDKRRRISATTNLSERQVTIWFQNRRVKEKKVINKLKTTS

Turning to `[N-]=[N+]=Nc1ccccc1[C@H]1OC(c2ccc(OCCCO)cc2)=N[C@@]1(CCS(=O)(=O)c1ccccc1)C(=O)O`, the composite z-score was 0.835 (inactive) in assay [1] and 0.824 with XIP peptide (Xip251-270). Also, the z-score in assay [2] was -1.46; in assay [3] it was -4.02 (inactive); in assay [4], 0.189 (inactive); in assay [5] it was 0.222 (inactive).
As to `C=CCC(OC(C)=O)[C@@H]1[C@@H](N(Cc2ccc(-c3ccccc3)cc2)C(=O)Cc2ccc(F)cc2)c2cc(OCCCO)ccc2N1C(=O)c1ccc2ccccc2n1` (some centres not stated), the figures for the composite z-score (in assay [1]; with XIP peptide (Xip251-270)) were -0.517 (inactive) and -0.32, respectively. In addition, the z-score is -1.35 in assay [2], -1.5 (inactive) in assay [3], 0.344 (inactive) in assay [4] and -0.0849 (inactive) in assay [5].
Consider `CCOC(=O)C1=CC[C@@H](c2ccccc2)N(S(=O)(=O)c2ccc(C)cc2)[C@H]1C(=O)OCC`, for which the composite z-score is 0.414 (inactive) in assay [1] and -0.404 in the assay on XIP peptide (Xip251-270). Moreover, the z-score is -0.799 in assay [2], -5.23 (inactive) in assay [3], 0.0256 (inactive) in assay [4] and -0.831 (inactive) in assay [5].
For `CC(C)NC(=O)[C@@H]1c2ccccc2C(=O)N(Cc2ccccc2)[C@H]1c1ccc(CO)cc1`, the values for the composite z-score (in assay [1]; with XIP peptide (Xip251-270)) were 0.747 (inactive) and -0.138, respectively. Besides, the z-score is -0.679 in assay [2], -2.9 (inactive) in assay [3], -0.0443 (inactive) in assay [4] and 0.0197 (inactive) in assay [5].
As for `CCN(CC)c1ccc(N2CC=CC34O[C@@H]5C=CCCOC(=O)C5[C@H]3C(=O)N(CCCCCO)[C@@H]4C2=O)cc1` (some centres not stated), the composite z-score is 0.235 (inactive) in assay [1] and -0.782 in the assay on XIP peptide (Xip251-270). Also, the z-score in assay [2] was 0.315; in assay [3] it was -5.22 (inactive); in assay [4], 0.234 (inactive); in assay [5], 0.711 (inactive).
With `CCOC(=O)C1=CCC(C(C)(C)C)N(S(=O)(=O)c2ccc(C)cc2)C1` (configuration not stated), the composite z-score is 0.548 (inactive) in assay [1] and 0.806 with XIP peptide (Xip251-270). Besides, the z-score in assay [2] is -0.797; in assay [3] it was -4.56 (inactive); in assay [4], -1.42 (inactive); in assay [5], -1.98 (inactive).
As to `COCCOC(=O)N1C(=O)[C@@]2(c3cc(C#CCNC(N)=O)ccc31)[C@H](c1ccc(O)cc1)N1[C@H](c3ccccc3)[C@H](c3ccccc3)OC(=O)[C@H]1[C@@H]2C(=O)Nc1nc2ccccc2s1`, the composite z-score is -0.236 (inactive) in assay [1] and -0.132 in the assay with XIP peptide (Xip251-270). For the same molecule, the z-score is 0.0446 in assay [2], -0.523 (inactive) in assay [3], -0.373 (inactive) in assay [4] and -0.669 (inactive) in assay [5].
As for `COc1ccc(C#Cc2ccc3c(c2)[C@]2(C(=O)N3)[C@H](c3ccc(O)cc3)N3[C@H](c4ccccc4)[C@H](c4ccccc4)OC(=O)[C@H]3[C@@H]2C(=O)N2CCCCCCC2)cc1`, the composite z-score is 0.59 (inactive) in assay [1] and 0.644 with XIP peptide (Xip251-270). Besides, the z-score was -2.08 in assay [2], 3.13 (inactive) in assay [3], -0.184 (inactive) in assay [4] and -0.0916 (inactive) in assay [5].
`CN(C)C(=O)[C@@]1(CCC(=O)OC(C)(C)C)N=C(c2ccc(OCCCO)cc2)O[C@H]1c1ccccc1`: the composite z-score in assay [1] was 0.373 (inactive); with XIP peptide (Xip251-270), 0.909. Besides, the z-score in assay [2] was -1.8; in assay [3], -5.79 (inactive); in assay [4], 0.196 (inactive); in assay [5], 0.0613 (inactive).
On to `C=C(CCCC)/C(=C/C[C@H](OC(C)=O)c1ccc(CO)o1)c1cnc2ccccc2c1`, for which the composite z-score was 0.0563 (inactive) in assay [1] and 0.515 in the assay with XIP peptide (Xip251-270). Further, the z-score was -0.867 in assay [2], -5.74 (inactive) in assay [3], 0.0298 (inactive) in assay [4] and -0.0373 (inactive) in assay [5].
Regarding `CC(C)NC(=O)[C@@]1(Cc2ccccc2I)c2ccccc2C(=O)N(Cc2ccccc2)[C@H]1c1ccc(CO)cc1`, the composite z-score in assay [1] is 0.257 (inactive); in the assay on XIP peptide (Xip251-270), 0.784. The z-score was -1.22 in assay [2], -4.87 (inactive) in assay [3], -0.303 (inactive) in assay [4] and -0.346 (inactive) in assay [5].
On to `COC(=O)C1=CC(CCCO)=CC(C2CC2)N(Cc2sc3ccccc3c2Cl)C=C1C(=O)OC` (configuration not stated), for which the composite z-score in assay [1] was 0.827 (inactive); with XIP peptide (Xip251-270), 0.793. The z-score is -2.02 in assay [2], -5.27 (inactive) in assay [3], 0.0745 (inactive) in assay [4] and 0.263 (inactive) in assay [5].
For the molecule `Cc1cc(C)c(C(O)C2C=CC3C(=O)N(C)C(=O)C3N2Nc2ccccc2)c(C)c1` (configuration not stated), the figures for the composite z-score (in assay [1]; in the assay with XIP peptide (Xip251-270)) were -0.0222 (inactive) and 0.794, respectively. For the same molecule, the z-score is 0.642 in assay [2], -2.71 (inactive) in assay [3], 0.195 (inactive) in assay [4] and -0.137 (inactive) in assay [5].
In the case of `CCCC[C@H]1OB(O)C[C@H]2C1=C(C)C[C@H]1C(=O)N(Cc3ccccc3)C(=O)[C@H]12`, the composite z-score in assay [1] is 0.0643 (inactive); with XIP peptide (Xip251-270), 0.911. For the same molecule, the z-score is 0.508 in assay [2], -7.36 (inactive) in assay [3], -0.128 (inactive) in assay [4] and -0.379 (inactive) in assay [5].
Take `O=C1OCCC=C[C@H]2OC34C=CCN(Cc5ccccc5)C(=O)[C@H]3N(CCCCCCO)C(=O)[C@@H]4C12` (some centres not stated): the composite z-score in assay [1] was -0.271 (inactive); in the assay with XIP peptide (Xip251-270) it was 0.8. The z-score is 0.0921 in assay [2], -4.32 (inactive) in assay [3], 0.249 (inactive) in assay [4] and 0.489 (inactive) in assay [5].
Take `CN(C)CCCCNC(=O)[C@H]1C[C@H]2C(=O)N[C@@H](Cc3ccccc3)C(=O)N2[C@H]1c1ccc(O)cc1`: the composite z-score was 0.508 (inactive) in assay [1] and 0.0009 in the assay on XIP peptide (Xip251-270). Besides, the z-score in assay [2] is -1.16; in assay [3], -0.0255 (inactive); in assay [4] it was -0.0685 (inactive); in assay [5] it was -0.195 (inactive).
As for `O=C1[C@]2(CO)C=C(Br)[C@@H](C[C@@H]2c2ccccc2)[C@@]12CO2`, the composite z-score in assay [1] was -0.0567 (inactive); with XIP peptide (Xip251-270), 0.0525. Moreover, the z-score in assay [2] was 0.808; in assay [3] it was -2.52 (inactive); in assay [4], -0.0932 (inactive); in assay [5], -0.0264 (inactive).

Source of the values: PubChem BioAssay.
